These results are taken from PubChem BioAssay.

The nature of experiment [1]: optical density shifts of acrAB sulA E. coli – strain DRC41, OD650, 48 h, E. coli filamentation inducer project, primary screen (AID 1152).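 Further: E. coli MC1000 strain DRC41 lacking acrAB efflux pump and sulA.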 Particulars: higher = more signal, called active from +8 up or from −8 down.
Experiment [2] is described as follows: probe aLefty1 binding on compound microarray – biochemical, small-molecule microarray, 635/667 nm fluorescence, primary screen (AID 1153).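 Further: score merges spot fluorescence with signal-to-noise ratio from the scanned slide images.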 The conditions noted are these: higher = more signal.
A short description of experiment [3]: plasmodial surface anion channel blockers, osmotic lysis – cell-based, P. falciparum Indochina, OD700, 1 h, primary screen (AID 1154). The conditions noted are these: P. falciparum Indochina infected RBC osmotic lysis, higher = more signal, called active from +8 up or from −8 down.
Experiment [4] is described as follows: plasmodial surface anion channel blockers, osmotic lysis – cell-based, P. falciparum Indochina, OD700, 2 h, primary screen (AID 1155).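 Further: lysis reports solute entry through the parasite surface anion channel PSAC.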 Particulars: P. falciparum Indochina infected erythrocytes, higher = more signal, called active from +8 up or from −8 down.
The nature of experiment [5]: changes in parasitized red cell lysis, either direction – P. falciparum Indochina, OD700, 3 h, PSAC antagonist project, primary screen (AID 1156). Particulars: P. falciparum-infected erythrocytes, osmotic lysis, higher = more signal, called active from +8 up or from −8 down.
The nature of experiment [6]: plasmodial surface anion channel blockers, osmotic lysis – cell-based, P. falciparum Indochina, OD700, 18 h, primary screen (AID 1157). The conditions noted are these: P. falciparum Indochina infected erythrocytes, osmotic lysis OD700, 18 h; higher = more signal, called active from +8 up or from −8 down.
Experiment [7] is described as follows: S6 kinase pathway phospho-S6 level changes – cell-based, A549, cytoblot, luminescence, serum-stimulated, primary screen (AID 1158).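 Further: serum-stimulated A549 lung adenocarcinoma cells; signal is phosphorylated S6 detected by cytoblot immunostaining with HRP secondary.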 The conditions noted are these: 5 h, higher = more signal.
Experiment [8] has as its target NADPH oxidase 2 (Homo sapiens) (UniProt P04839). Briefly: compounds shifting NOX2 Amplex Red fluorescence – cell-based, HEK293-NOX2, PMA-stimulated, NOX inhibitor project, primary screen (AID 1159). Further: test concentration not given here. Particulars: 45 min, higher = more signal, called active from +8 up or from −8 down.
The target of experiment [9] is NADPH oxidase 4 (Homo sapiens) (UniProt Q9NPH5). Briefly: compounds shifting NOX4 Amplex Red fluorescence – cell-based, HEK293-NOX4, tetracycline-induced, NOX inhibitor project, primary screen (AID 1160). The conditions noted are these: HEK293-NOX4, Amplex Red H2O2 fluorescence, 45 min; higher = more signal, called active from +8 up or from −8 down.
Experiment [10] has as its target NADPH oxidase 5 (Homo sapiens) (UniProt Q96PH1). Briefly: compounds shifting NOX5 Amplex Red fluorescence – cell-based, HEK293-NOX5, NOX inhibitor project, primary screen (AID 1161). The conditions noted are these: HEK293-NOX5, ionomycin, 45 min, higher = more signal.

Activity calls are given as the source filed them.

Sequence of NADPH oxidase 4 (Homo sapiens) (Q9NPH5 whole entry, looked up): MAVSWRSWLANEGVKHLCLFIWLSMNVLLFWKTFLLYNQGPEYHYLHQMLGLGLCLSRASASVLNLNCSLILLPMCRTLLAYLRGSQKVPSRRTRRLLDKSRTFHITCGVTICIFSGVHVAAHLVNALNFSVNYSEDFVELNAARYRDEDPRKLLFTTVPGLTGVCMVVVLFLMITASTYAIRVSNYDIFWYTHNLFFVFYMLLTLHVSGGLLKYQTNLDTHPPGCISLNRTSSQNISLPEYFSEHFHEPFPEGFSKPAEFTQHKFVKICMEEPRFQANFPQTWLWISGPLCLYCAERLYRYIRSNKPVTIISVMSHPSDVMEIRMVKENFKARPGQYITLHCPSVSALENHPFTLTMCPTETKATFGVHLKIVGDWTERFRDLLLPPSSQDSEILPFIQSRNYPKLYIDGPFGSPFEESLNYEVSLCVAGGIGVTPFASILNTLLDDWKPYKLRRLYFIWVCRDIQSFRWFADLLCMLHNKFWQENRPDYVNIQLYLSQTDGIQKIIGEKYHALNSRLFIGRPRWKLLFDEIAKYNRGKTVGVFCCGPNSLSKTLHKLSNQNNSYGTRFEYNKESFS
Sequence of NADPH oxidase 2 (Homo sapiens) (P04839 whole entry, looked up): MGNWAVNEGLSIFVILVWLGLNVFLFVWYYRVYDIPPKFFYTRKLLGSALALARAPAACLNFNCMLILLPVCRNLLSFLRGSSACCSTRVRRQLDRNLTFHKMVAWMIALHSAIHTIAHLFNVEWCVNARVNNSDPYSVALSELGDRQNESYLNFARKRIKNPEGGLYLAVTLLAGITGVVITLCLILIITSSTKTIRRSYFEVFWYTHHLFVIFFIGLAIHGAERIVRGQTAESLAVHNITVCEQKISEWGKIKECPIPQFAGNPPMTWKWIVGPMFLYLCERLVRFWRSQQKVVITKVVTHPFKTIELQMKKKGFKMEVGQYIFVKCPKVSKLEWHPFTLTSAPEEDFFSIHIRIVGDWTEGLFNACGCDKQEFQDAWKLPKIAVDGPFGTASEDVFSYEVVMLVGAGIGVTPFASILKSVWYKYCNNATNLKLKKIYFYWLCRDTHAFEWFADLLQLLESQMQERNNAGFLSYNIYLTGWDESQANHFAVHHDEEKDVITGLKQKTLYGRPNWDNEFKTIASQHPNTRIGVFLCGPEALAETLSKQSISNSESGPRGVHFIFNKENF
Sequence of NADPH oxidase 5 (Homo sapiens) (Q96PH1 whole entry, looked up): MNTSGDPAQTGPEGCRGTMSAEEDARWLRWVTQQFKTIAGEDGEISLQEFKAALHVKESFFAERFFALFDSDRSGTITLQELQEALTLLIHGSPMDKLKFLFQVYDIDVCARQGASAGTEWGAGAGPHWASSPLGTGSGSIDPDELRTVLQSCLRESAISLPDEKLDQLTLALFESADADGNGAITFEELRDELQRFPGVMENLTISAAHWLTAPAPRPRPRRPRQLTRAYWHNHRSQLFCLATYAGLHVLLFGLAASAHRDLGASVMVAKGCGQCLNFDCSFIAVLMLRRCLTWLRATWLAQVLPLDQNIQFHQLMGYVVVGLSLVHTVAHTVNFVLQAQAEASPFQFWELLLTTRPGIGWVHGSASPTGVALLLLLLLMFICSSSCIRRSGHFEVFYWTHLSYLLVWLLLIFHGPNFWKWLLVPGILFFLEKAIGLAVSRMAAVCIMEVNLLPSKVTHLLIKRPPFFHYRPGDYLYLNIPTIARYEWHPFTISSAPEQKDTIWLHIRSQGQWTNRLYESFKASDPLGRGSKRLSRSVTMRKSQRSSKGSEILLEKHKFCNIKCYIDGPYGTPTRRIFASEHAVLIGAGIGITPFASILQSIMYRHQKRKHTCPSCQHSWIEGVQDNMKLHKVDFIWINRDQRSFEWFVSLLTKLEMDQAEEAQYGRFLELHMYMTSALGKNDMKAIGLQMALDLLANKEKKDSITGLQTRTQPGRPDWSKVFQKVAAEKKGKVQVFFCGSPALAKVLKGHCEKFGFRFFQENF

On to `COCC1=C2[C@@H](CCc3ccccc3)OB(O)C[C@@H]2[C@@H]2C(=O)N(C)C(=O)[C@@H]2C1`, for which the z-score was -0.801 (inactive) in [1]; 1.4 (inactive) in [3]; -0.301 (inactive) in experiment [4]; -0.793 (inactive) in [5]; -0.015 (inactive) in experiment [6]; -0.1 in [7]. Also, the values for the z-score in [8], in [9] and in [10] were -0.116 (inactive), 0.762 (inactive) and 0.217, respectively. This compound also yielded a composite z-score in experiment [2] of 0.0355.
In the case of `C=C(COC)C(=O)CC[C@H](OC(=O)c1cccnc1)c1ccc(CO)o1`, the z-score in experiment [1] is -0.471 (inactive); in experiment [3], 0.904 (inactive); in experiment [4] it was 0.0112 (inactive); in [5], -0.376 (inactive); in [6], 0.063 (inactive); in [7], -0.262. The z-score in experiment [8] is 0.337 (inactive); in experiment [9], -0.159 (inactive); in experiment [10], 0.221. The same compound yielded a composite z-score in experiment [2] of -0.147.
Regarding `NC(=O)NCC#Cc1ccc2c(c1)[C@]1(C(=O)N2)[C@H](C(=O)N2CCN(c3ncccn3)CC2)[C@H]2C(=O)O[C@H](c3ccccc3)[C@H](c3ccccc3)N2[C@@H]1c1ccc(OCCO)cc1`, the z-score in experiment [1] was 0.682 (inactive); in experiment [3], 5.91 (inactive); in [4], 1.66 (inactive); in [5], -0.015 (inactive); in [6], 0.689 (inactive); in experiment [7], -0.24. Besides, the z-score in experiment [8] was 1.44 (inactive); in [9], 1.1 (inactive); in experiment [10], 1.12. The composite z-score in experiment [2] worked out at 0.309.
In the case of `COC(=O)[C@@]1(Cc2ccccc2CN=[N+]=[N-])N=C(c2ccc(OCCCO)cc2)O[C@H]1c1ccccc1CN=[N+]=[N-]`, the z-score in experiment [1] is -0.586 (inactive); in experiment [3], 21.8 (active); in experiment [4] it was 7.79 (inactive); in [5], 0.912 (inactive); in experiment [6] it was 1.72 (inactive); in experiment [7] it was 0.141. Besides, the z-score in experiment [8] is -2.2 (inactive); in experiment [9] it was -0.00368 (inactive); in experiment [10] it was -2.01. This compound came in with a composite z-score in experiment [2] of 0.0288.
Turning to `[N-]=[N+]=NCc1ccccc1[C@@H]1OC(c2ccc(OCCCO)cc2)=N[C@]1(Cc1ccccc1N=[N+]=[N-])C(=O)NCCN1CCOCC1`, the z-score in [1] is -0.04 (inactive); in experiment [3], 16.5 (active); in [4], 2.41 (inactive); in experiment [5], 1.46 (inactive); in [6] it was 1.45 (inactive); in [7] it was -0.417. Further, the z-score in [8] is -2.49 (inactive); in [9] it was -0.406 (inactive); in [10], -1. The compound also gave a composite z-score in experiment [2] of 0.254.
As to `O=C1O[C@H](c2ccccc2)[C@H](c2ccccc2)N2[C@H]1[C@@H](C(=O)N1CCCCCCC1)[C@]1(C(=O)Nc3ccc(C#CC4(O)CCCCCC4)cc31)[C@H]2c1ccccc1OCCO`, the z-score in experiment [1] is -0.0659 (inactive); in [3], 0.707 (inactive); in experiment [4] it was 0.216 (inactive); in experiment [5], -0.168 (inactive); in [6], 0.614 (inactive); in experiment [7], 0.43. Moreover, the z-score in experiment [8] is 0.643 (inactive); in [9], 0.485 (inactive); in experiment [10], 1.56. The same compound showed a composite z-score in experiment [2] of 2.87.
As for `COCCOC(=O)N1C(=O)[C@@]2(c3cc(C#CC4(O)CCCCCC4)ccc31)[C@H](C(=O)N1CCN(c3ncccn3)CC1)[C@H]1C(=O)O[C@H](c3ccccc3)[C@H](c3ccccc3)N1[C@@H]2c1ccccc1OCCO`, the z-score in experiment [1] was -0.53 (inactive); in [3], 1.57 (inactive); in [4], 0.276 (inactive); in experiment [5], 0.547 (inactive); in experiment [6], 0.384 (inactive); in experiment [7], -0.21. Besides, the z-score is 1.82 (inactive) in experiment [8], -0.726 (inactive) in experiment [9] and 1.31 in experiment [10]. Further, the composite z-score in [2] turned out to be 0.487.
Turning to `O=C1C2C=CC(C(O)c3ccc(I)cc3)N(Nc3ccccc3)C2C(=O)N1c1ccccc1` (stereo not given), the z-score in [1] was -1.11 (inactive); in experiment [3], 6.92 (inactive); in [4], 2.42 (inactive); in [5], -0.166 (inactive); in experiment [6] it was 1.83 (inactive); in experiment [7], -1.21. For the same compound, the z-score is -1.88 (inactive) in [8], -3.86 (inactive) in experiment [9] and -2.54 in experiment [10]. This compound also displayed a composite z-score in experiment [2] of 0.437.
Take `C=C/C=C/[C@@H]1C(=C)CN([C@@H](Cc2ccccc2)C(=O)OC)[C@H]1[C@@H](O)Cc1ccccc1`: the z-score in [1] is 0.834 (inactive); in experiment [3], 0.743 (inactive); in experiment [4], 0.362 (inactive); in experiment [5] it was -0.41 (inactive); in experiment [6] it was 0.109 (inactive); in [7] it was 0.294. Besides, the z-score in experiment [8] was 0.0619 (inactive); in experiment [9] it was -0.199 (inactive); in experiment [10] it was 0.568. Also, the composite z-score in experiment [2] was -0.0601.
As for `C[C@]1(C(=O)NCCN2CCOCC2)c2ccccc2C(=O)N(Cc2cc(F)cc(C(F)(F)F)c2)[C@H]1c1ccc(CO)cc1`, the z-score in experiment [1] is 1.28 (inactive); in experiment [3], 5.73 (inactive); in [4], 0.651 (inactive); in [5], 1.24 (inactive); in experiment [6], 0.28 (inactive); in experiment [7], 0.523. Also, the figures for the z-score in experiment [8], in experiment [9] and in experiment [10] were 0.51 (inactive), 0.798 (inactive) and -0.291, respectively. Besides, in experiment [2], the composite z-score amounted to 0.0892.
As to `COc1ccc(C(=O)Nc2cccc(CN3C(=O)[C@@]4(O[C@@H](CC(=O)N(CCO)Cc5ccccc5)[C@H]([Si](C)(C)c5ccc(OC)cc5)[C@H]4C)c4ccccc43)c2)cc1`, the z-score was 1.23 (inactive) in [1]; 12.3 (active) in experiment [3]; 0.833 (inactive) in experiment [4]; -0.39 (inactive) in experiment [5]; -1.31 (inactive) in [6]; 1.58 in [7]. Also, the z-score in experiment [8] is 0.306 (inactive); in [9], 0.56 (inactive); in experiment [10] it was 2.08. In [2], this compound yielded a composite z-score of -0.443.
Regarding `COc1ccc(C#Cc2ccc3c(c2)[C@]2(C(=O)N3)[C@H](C(=O)Nc3nc4ccccc4s3)[C@H]3C(=O)O[C@H](c4ccccc4)[C@H](c4ccccc4)N3[C@@H]2c2ccccc2OCCO)cc1`, the z-score in experiment [1] is 2.86 (inactive); in experiment [3] it was 2.32 (inactive); in experiment [4] it was 2.07 (inactive); in experiment [5], -0.279 (inactive); in experiment [6] it was -0.442 (inactive); in experiment [7], 0.81. The z-score is 1.91 (inactive) in [8], -0.0532 (inactive) in experiment [9] and 0.268 in [10]. This compound also yielded a composite z-score in experiment [2] of -0.118.
Consider `O=C1C2C=CC(C(O)c3cc(C(F)(F)F)cc(C(F)(F)F)c3)N(Nc3ccccc3F)C2C(=O)N1c1ccccc1` (stereo not given), for which the z-score was -2.27 (inactive) in experiment [1]; 4.38 (inactive) in experiment [3]; 1.93 (inactive) in experiment [4]; -3.51 (inactive) in experiment [5]; 2.35 (inactive) in [6]; -0.746 in experiment [7]. In addition, the z-score in experiment [8] is -0.648 (inactive); in [9] it was -4.37 (inactive); in experiment [10] it was -1.58. For the same compound, the composite z-score in [2] came to 1.01.
